{"source": "ChEMBL document CHEMBL1157539", "about": "“Thousands of chemical starting points for antimalarial lead identification” (Nature, 2010)", "format_in_all_cases": "functional", "key": {"Plasmodium falciparum [1]": {"test_system": "Plasmodium falciparum", "assay": "GSK_TCMDC: Inhibition of Plasmodium falciparum 3D7 in whole red blood cells, using parasite LDH activity as an index of growth. Test compounds present at 2uM"}, "Plasmodium falciparum [2]": {"test_system": "Plasmodium falciparum", "assay": "GSK_TCMDC: Inhibition of Plasmodium falciparum Dd2 in whole red blood cells, using parasite LDH activity as an index of growth. Test compounds present at 2uM"}, "HepG2": {"test_system": "HepG2", "assay": "GSK_TCMDC: Percent inhibition of human HepG2 cell line. Test compounds present at 10uM."}}}
{"smiles": "CC12CC3CC(C)(C1)CC(Nc1nc(N4CCOCC4)nc4ccccc14)(C3)C2", "values": [{"measurement": "Inhibition", "setting": "Plasmodium falciparum [1]", "result": 95, "unit": "%"}, {"measurement": "Inhibition", "setting": "Plasmodium falciparum [2]", "result": 14, "unit": "%"}, {"measurement": "Inhibition", "setting": "HepG2", "result": 31, "unit": "%"}]}
{"smiles": "Cc1ccc(C(=O)Cn2nc(-c3ccc(C)c(S(=O)(=O)N4CCCC4)c3)ccc2=O)cc1", "values": [{"measurement": "Inhibition", "setting": "Plasmodium falciparum [1]", "result": 94, "unit": "%"}, {"measurement": "Inhibition", "setting": "Plasmodium falciparum [2]", "result": 70, "unit": "%"}, {"measurement": "Inhibition", "setting": "HepG2", "result": 0, "unit": "%"}]}
{"smiles": "Cc1ccc2[nH]c(-c3cc(-c4ccc(OCc5ccccc5)cc4)cnc3N)nc2c1.O=C(O)C(F)(F)F", "values": [{"measurement": "Inhibition", "setting": "Plasmodium falciparum [1]", "result": 91, "unit": "%"}, {"measurement": "Inhibition", "setting": "Plasmodium falciparum [2]", "result": 87, "unit": "%"}, {"measurement": "Inhibition", "setting": "HepG2", "result": 33, "unit": "%"}]}
{"smiles": "CN(C)Cc1ccc(CN2CCN(CCOc3ccc(-c4ccc(Cl)cc4)cc3)CC2)o1", "values": [{"measurement": "Inhibition", "setting": "Plasmodium falciparum [1]", "result": 90, "unit": "%"}, {"measurement": "Inhibition", "setting": "Plasmodium falciparum [2]", "result": 21, "unit": "%"}, {"measurement": "Inhibition", "setting": "HepG2", "result": 75, "unit": "%"}]}
{"smiles": "C=CCOc1ccc(CNC2CCN(Cc3ccccc3)CC2)cc1Br.O=C(O)C(=O)O", "values": [{"measurement": "Inhibition", "setting": "Plasmodium falciparum [1]", "result": 92, "unit": "%"}, {"measurement": "Inhibition", "setting": "Plasmodium falciparum [2]", "result": 8, "unit": "%"}, {"measurement": "Inhibition", "setting": "HepG2", "result": 9, "unit": "%"}]}
{"smiles": "c1cncc(Oc2ccc(Nc3ccnc4cc(-c5cccc(CNCCN6CCOCC6)c5)ccc34)cc2)c1", "values": [{"measurement": "Inhibition", "setting": "Plasmodium falciparum [1]", "result": 100, "unit": "%"}, {"measurement": "Inhibition", "setting": "Plasmodium falciparum [2]", "result": 99, "unit": "%"}, {"measurement": "Inhibition", "setting": "HepG2", "result": 14, "unit": "%"}]}
{"smiles": "CCCCCCCCOc1c(OCC)cc(Cc2cnc(N)nc2N)cc1OCC", "values": [{"measurement": "Inhibition", "setting": "Plasmodium falciparum [1]", "result": 80, "unit": "%"}, {"measurement": "Inhibition", "setting": "Plasmodium falciparum [2]", "result": 0, "unit": "%"}, {"measurement": "Inhibition", "setting": "HepG2", "result": 25, "unit": "%"}]}
{"smiles": "Cc1c(F)cc(C(=O)NC2CC2)cc1-c1ccc2c(cnn2S(=O)(=O)c2cccs2)c1", "values": [{"measurement": "Inhibition", "setting": "Plasmodium falciparum [1]", "result": 92, "unit": "%"}, {"measurement": "Inhibition", "setting": "Plasmodium falciparum [2]", "result": 68, "unit": "%"}, {"measurement": "Inhibition", "setting": "HepG2", "result": 32, "unit": "%"}]}
{"smiles": "COCCNCC(O)Cn1c2ccc(Cl)cc2c2cc(Cl)ccc21", "note": "(stereo not drawn)", "values": [{"measurement": "Inhibition", "setting": "Plasmodium falciparum [1]", "result": 95, "unit": "%"}, {"measurement": "Inhibition", "setting": "Plasmodium falciparum [2]", "result": 74, "unit": "%"}, {"measurement": "Inhibition", "setting": "HepG2", "result": 15, "unit": "%"}]}
{"smiles": "O=C(O)C(F)(F)F.OC1CCCN(Cc2ccc(-c3ccc(-c4nc5cc(F)ccc5[nH]4)s3)cc2)C1", "note": "(stereo not drawn)", "values": [{"measurement": "Inhibition", "setting": "Plasmodium falciparum [1]", "result": 100, "unit": "%"}, {"measurement": "Inhibition", "setting": "Plasmodium falciparum [2]", "result": 99, "unit": "%"}, {"measurement": "Inhibition", "setting": "HepG2", "result": 40, "unit": "%"}]}
{"smiles": "Cc1cc(N/N=C/c2cccc([N+](=O)[O-])c2)c2ccc(C(F)(F)F)cc2n1", "values": [{"measurement": "Inhibition", "setting": "Plasmodium falciparum [1]", "result": 100, "unit": "%"}, {"measurement": "Inhibition", "setting": "Plasmodium falciparum [2]", "result": 51, "unit": "%"}, {"measurement": "Inhibition", "setting": "HepG2", "result": 2, "unit": "%"}]}
